PubChem BioAssay AID1362 (SRMLSC, 2008)
Screen size: about 190,000 compounds; about 4,000 (2.1%) were called active. No stated cut-off is given here; in the data, active means inhibition above about 58%; inactive means the rest, inconclusive results apart; tested in S. cerevisiae. This excerpt belongs to a sample that is enriched for actives.

Assay: growth inhibition of WT strain, primary screen, mitochondrial fusion inhibitor project, WT and mutant strains, chemical genetic (AID 1362)
Conditions: mitochondrial fusion phenotypic screen, at 10 µM
[1] = WT strain, growth inhibition, stronger effect = higher value

Row | SMILES | inhibition [1] | inhibition (mutant strain inhibition) [%]
1 | O=C(Cc1ccccc1)NNC(=O)C1CCN(c2ncccn2)CC1 | -17.4% (inactive) | -9.74
2 | CC1(C)C2CCC1(C)C(OC(=O)c1ccc(O)cc1)C2 (stereo not drawn) | 94.2% (active) | 81.9
3 | COC(=O)c1sc2ncccc2c1OCc1ccc(Cl)cc1Cl | 12.8% (inactive) | -2.97
4 | CCCOc1ccc(C(=O)NCCc2ccccc2)cc1 | -6.25% (inactive) | -16.2
5 | Cc1ccc(NC(=S)NC2CCCC2)cc1 | 1.79% (inactive) | -5.24
6 | CC1CCN(CCC(=O)Nc2ccccc2)CC1 | -7.63% (inactive) | -10
7 | CCOCCCNC(=O)C(NC(=O)Cc1c[nH]c2ccccc12)c1ccc(OC)cc1 (stereo not drawn) | -1.73% (inactive) | 8.23
8 | CSc1ccc(/C=N/N2CCN(Cc3ccccc3Cl)CC2)cc1 | 43.5% (inactive) | 23.8
9 | CC(C)CCn1c(CN(C)Cc2ccccc2)nc2c1c(=O)n(C)c(=O)n2C | 1.88% (inactive) | 1.47
10 | Cc1c(CN2CCC(CO)(CCOc3ccccc3)CC2)[nH]c2ccc(Cl)cc12 | 94.7% (active) | 93.1
11 | CCOC(=O)c1cc(-c2ccc(F)cc2)n(CC(=O)NCc2ccccn2)c1C | -1.19% (inactive) | 1.72
12 | O=c1c2ccccc2[nH]c(=S)n1CCN1CCC(=C(c2ccc(F)cc2)c2ccc(F)cc2)CC1 | 77.9% (active) | 62.2
13 | Cc1ccccc1NC(=O)NNC(=O)OC(C)(C)C | -2.03% (inactive) | -7.53
14 | Cc1ccc(NC(=O)NNC(=O)c2sccc2-n2cccc2)cc1 | -13.1% (inactive) | -0.19
15 | COCC(C)NC(=O)CSc1nc2nn(-c3ccccc3)c(=O)c-2c2n1CCCCC2 (stereo not drawn) | 0.91% (inactive) | -15.1
16 | COc1ccc(NC(=O)COc2ccc(C(=O)OCC(=O)N(C)C3CCS(=O)(=O)C3)cc2OC)cc1 (stereo not drawn) | -3.64% (inactive) | 1.53
17 | O=C(CO/N=C/c1ccc(OC(F)F)cc1)NCc1ccc(F)cc1 | 16.7% (inactive) | 27
18 | COc1cc(/C=N/O)cc(Br)c1OS(=O)(=O)c1ccc(C)cc1 | 71.3% (active) | 30.6
19 | O=C(Nc1ccon1)c1sc2ccccc2c1Cl | 3.3% (inactive) | 0.77
20 | CCOC(=O)C1=C(CC)Nc2ccccc2N=C1N | -42.2% (inactive) | -18.4
21 | Cc1nc(N2CCOCC2)c2c(C)c(C(=O)Nc3ccc(C(F)(F)F)cc3)sc2n1 | 47.4% (inactive) | -8.5
22 | Cc1ccc(S(=O)(=O)N(C)CC(=O)OCC(=O)N2CC(=O)Nc3ccccc32)cc1 | -2.48% (inactive) | -6.41

Row | SMILES | inhibition [1] | inhibition (mutant strain inhibition) [%]
23 | Cc1cccc(NC(=S)Nc2ccc(Cl)c(Cl)c2)c1 | 83% (active) | 83
24 | CCOC(=O)N1CCN(Cc2nc3ccc([N+](=O)[O-])cc3c(=O)n2-c2cccc(OC)c2)CC1 | -16.2% (inactive) | 2.45
25 | Cc1ccc(-n2nc3c(c2NC(=O)c2ccc4c(c2)OCO4)CSC3)c(C)c1 | 84% (active) | 3.65
26 | CCc1ccc(-c2nn(-c3ccccc3)cc2CSC(=N)N)cc1 | 90.2% (active) | 35.6
27 | O=C(COC(=O)c1c2c(nc3ccccc13)/C(=C\c1cccs1)CCC2)Nc1ccccc1Cl | 15.8% (inactive) | 3.86
28 | CC1(C)CC(=O)c2cnc3nc4ccccc4n3c2C1 | 16.6% (inactive) | -7.45
29 | O=c1[nH]n(-c2cccc(Cl)c2)c2ncccc12 | 3.71% (inactive) | 33.7
30 | O=c1cc(N2CCN(Cc3ccccc3)CC2)c(-c2ccccc2)n[nH]1 | -12.8% (inactive) | -10.6
31 | CCOc1cc(NC(=O)CCl)c(OCC)cc1NC(C)=O | -12.2% (inactive) | 11.6
32 | CC(=O)Nc1ccc(S(=O)(=O)N(C)c2ccc(OCC(=O)OCC(=O)N3CCCCC3)cc2)cc1 | 0.1% (inactive) | -22.2
33 | COc1ccc(-n2c(C)cc(C(=O)CSc3nnc(-c4cccs4)o3)c2C)cc1 | 4.34% (inactive) | 23
34 | O=C(CCCn1c(SCC(=O)c2ccc(F)cc2)nc2ccccc2c1=O)NCc1ccco1 | 7.88% (inactive) | 15.5
35 | CN(c1cccc(NC(=O)Nc2ccc(Cl)cc2)c1)S(C)(=O)=O | 96.2% (active) | -6.73
36 | CCc1ccc(Oc2nc([N+](=O)[O-])nn2C)cc1 | 3.07% (inactive) | 19
37 | Cc1c(Cl)cccc1NC(=O)CC1SC(=NCC2CCCO2)NC1=O (stereo not drawn) | -15.1% (inactive) | 19
38 | COc1ccccc1CC(=O)Nc1ccc([N+](=O)[O-])cc1OC | -6.53% (inactive) | -1.24
39 | O=C(COc1ccc(Cl)cc1)N1CCN(S(=O)(=O)c2ccc(Cl)cc2)CC1 | -16.2% (inactive) | -6.77
40 | COc1ccc(-c2cc(-c3ccc(N)cc3)nc(N)c2C#N)cc1OC | 42.1% (inactive) | -0.07
41 | COCCNC(=O)c1ccc(-n2c(SCc3cccnc3)nc3ccccc3c2=O)cc1 | -8.55% (inactive) | -7.82
42 | CC(C)C1Nc2c(C(=O)O)cccc2C(Nc2ccccc2C(=O)O)C1(C)C (stereo not drawn) | -8.7% (inactive) | -3.34
43 | Clc1ccc(Nc2nc(-c3cccs3)cs2)nc1 | 78.8% (active) | 68.5
44 | CCOc1cc(CNn2c(C)nnc2SCC(=O)NC(C)(C)C)ccc1OCC(=O)NC(C)(C)C | -19.6% (inactive) | 0.2
